Screening results from PubChem BioAssay.
Pf Dd2 inh: inhibitors of Plasmodium falciparum Dd2 growth. AID 1347417. Potency, µM (series often up to 28.9 µM), for inactives: at the highest dose activity, negative = inhibition, usual class: inhibitors. P. falciparum Dd2 growth, SYBR Green, 72 h. actives 4.3% (n = 120,000); active means well fitted inhibition curve with a large enough effect;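 further: plate controls were DMSO vehicle for no effect and reference drug for full effect; nearly all actives have a fitted effect of over 65% in size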
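Readout: SYBR Green fluorescence, 485 nm excitation, 535 nm emission, after ~16 h lysis at 37C. Before that, Dd2-infected red cells (2.5% hematocrit) grew 72 h with compound, 29 uM top final concentration.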
Starred values were filed as active, the others as inactive; i = inactive; [ ] = dose if it differs, or a comment. Only a selection was taken, and hits are over-represented in it overall. Potency means the concentration at half of the fitted maximal effect.

SMILES	Pf Dd2 inh
COc1ccc(CNC(=O)c2cc3n(n2)CC(c2ccc4c(c2)OCO4)OC3)cc1 (stereo not drawn)	-11.4%
COCc1cc(CNC(=O)Cn2ncc3ccccc3c2=O)[nH]n1	-1.0%
COC[C@@H]1CN(C(=O)COc2ccc(Cl)cc2C)C[C@H]1C(N)=O	0.5%
COCCNc1nc(N)nc2c1CCN(C(=O)c1cscn1)CC2	-1.0%
O=C(NC1CC1)c1ccc2nnc(-c3ccc(F)cc3)n2c1	9.7%[44.1 µM]
COc1ccc(S(=O)(=O)N2CCC(n3cnnc3C3CC3)CC2)cc1Cl	i
C[S+](=O)([O-])N1Cc2ccccc2CC2(CCCN2Cc2ccccc2)C1 (stereo not drawn)	-26.5%
CCOC(=O)c1[nH]cnc1C(=O)N(CCO)Cc1nccn1C	16.1%
COc1ccc(Nc2c3c(nc4nncn24)CCC3)cc1OC	i
CN(C)C(=O)c1nc(-c2ccc(S(C)(=O)=O)cc2)c2cnccn12	-2.7%
O=C(NCCc1ccc(Cl)cc1)c1nc(-c2ccc(Cl)cc2Cl)c2cnccn12	4.47µM*
COc1ccc(CN2CCCC3(CC(Cc4ccccc4)=NO3)C2)cc1 (stereo not drawn)	-6.0%
CN(C)C(=O)N1CCN(C2CCNCC2)C(=O)C1	6.2%[44.1 µM]
CCN(CC)CCCNC(=O)c1ccc2c(Cl)c3c(nc2c1)CCCC3	11.2µM*
CCCNC(=O)CN1CN(c2ccccc2)C2(CCN(C(=O)Nc3ccc(CC)cc3)CC2)C1=O	-17.5%
CCc1ccc(C(=O)N2CCC3(CC2)OCC(C(=O)NC2CC2)N3C(=O)c2cccc(C)c2)cc1 (stereo not drawn)	i
CCCCN(CC)CCCNC(=O)Cn1ncc2c3ccccc3n(C)c2c1=O	i
O=C(c1ccccc1F)N1CCC2(C1)C(=NC1CCCCC1)NC(=O)N2c1cc(F)cc(F)c1 (stereo not drawn)	-3.7%
COCC(=O)NC[C@@H]1C=C(C)[C@H](Cc2nc3ccccc3[nH]2)C[C@H]1C(C)C	i
COc1ccc(CNC(=O)Cn2c(C)cc3nc4n(c(=O)c32)CCC4)cc1	-6.7%
O=C1NCc2ccccc2CC12CCCN2Cc1cnc2ccccc2c1 (stereo not drawn)	8.91µM*
O=C1NC2(CCCN(C(=O)c3ccc(C(F)(F)F)cc3)C2)Oc2ccccc21 (stereo not drawn)	i
O=C(N[C@H]1CCN2C(=O)c3cc(/C=C/c4ccc(O)cc4)ccc3NC(=O)[C@H]12)c1cnccn1	-20.9%
COc1ccc(C(=O)NC2CCN(C(=O)N3CC4CC(C3)[C@H]3CCCC(=O)N3C4)CC2)c(OC)n1 (stereo partly drawn)	5.01µM*
Cc1ccsc1C(=O)N1CCc2nn(CC3CC3)c(=O)n2CC1	i
SMILES	Pf Dd2 inh
COc1cccc(CC(=O)N2CCCN(S(C)(=O)=O)C(c3ccccc3)CC(=O)NCC2)c1 (stereo not drawn)	-11.4%
Cc1c(Cl)cccc1NC(=O)Cn1cc2c(n1)CCCC2	1.9%
CCc1ccc(C2C(C(=O)Nc3ccccc3OC)=C(C)Nc3nc(SCc4ccccc4)nn32)cc1 (stereo not drawn)	-9.0%
CC(C)NC(=O)N1CCN(C(=O)c2cccs2)[C@H](C(=O)N[C@@H](Cc2cccnc2)C(N)=O)C1	3.0%
COc1cc(Nc2nc(SCc3cccc(Cl)c3)nc3ccccc23)cc(OC)c1	10µM*
O=C(Nc1cccc(C(F)(F)F)c1)c1nc2c(o1)CCN(Cc1cccs1)CC2	i
CCOCCCn1c(=N)c(C(=O)NC2CCCC2)cc2c(=O)n3cccc(C)c3nc21	2.24µM*
O=C(c1ccco1)N1CCN(c2ncncc2-c2nc(-c3ccccc3)no2)CC1	3.98µM*
O=C(NCC(F)F)C1CN(c2cccc(Cl)c2)C(=O)N1 (stereo not drawn)	8.4%[44.1 µM]
Cc1ccc(S(=O)(=O)N2CCN(C3CCN(Cc4cccnc4)C3=O)CC2)cc1C (stereo not drawn)	i
Cc1ccc(C)c(Cn2c(C(C)NC(=O)c3ccccc3)nc3ccccc32)c1 (stereo not drawn)	-14.7%
O=C(c1ccco1)N1CCC(c2noc(CO)n2)C1 (stereo not drawn)	-18.5%
COc1ccc(CCNC(=O)c2cnn(-c3cccc(C)c3)c2C2CCN(C(=O)OC(C)(C)C)CC2)cc1OC	11.2µM*
CCN1C(=O)Cc2cc(C(=O)NCc3ccc(F)cc3)ccc21	i
CC1=C[C@@H](CN(C)CCc2ccccn2)[C@H](C(C)C)C[C@H]1Cc1nnc(-c2ccccc2)o1	2.24µM*
CCOCCn1c(=O)[nH]c2cc(C(=O)NCCN3CCCC3=O)ccc21	0.8%
CCc1cc(=O)n(CC(=O)Nc2ccc(OC)cc2)c(-c2ccccc2)n1	-1.1%
C[C@]1(CO)[C@H]2Cc3sc(NC(=O)c4ccco4)nc3[C@@H](CC(=O)Nc3ccccc3)[C@]2(C)CC[C@H]1O	7.08µM*
CC(C)(C)c1ccc(-c2cc(C[C@H]3CNCC[C@H]3CC(=O)N3CCN(c4ccc(F)cc4)CC3)no2)cc1	i
COCCNC(=O)c1ccc2c(c1)N(Cc1cc(C)ccc1C)C(=O)c1ccccc1S2=O (stereo not drawn)	i
CCN(Cc1ccccc1)C(=O)CC1CCCN(c2cnn(CC)c(=O)c2)C1 (stereo not drawn)	-17.5%
O=C(N[C@@H]1CN(Cc2ccccn2)CCC[C@H]1O)c1ccc(OCc2ccccc2)cc1	2.51µM*
CCN(CC)C(=O)C1CCN(c2nnc(C)c3c(C)n(-c4ccc(Cl)cc4)nc23)CC1	82.0%[5.79 µM]
COCCCNC(=O)[C@H]1CN(Cc2ccccc2)C[C@H]1C(=O)O	-6.8%
